Test results reported in PubChem BioAssay.
The source made the active and inactive calls. How the calls were made is not given here.

assay: P. aeruginosa biofilm formation inhibitors, primary screen, PAO1 strain, BacTiter-Glo luminescence, LB-PBS (AID 1144); conditions: 12 h, higher = more signal

z-score, inactive:
COCCOC(=O)N1C(=O)[C@@]2(c3cc(C#CCC(C(=O)OC)C(=O)OC)ccc31)[C@H](C(N)=O)[C@H]1C(=O)O[C@H](c3ccccc3)[C@H](c3ccccc3)N1[C@@H]2c1ccc(O)cc1 -1.01
COc1cc(OC)c(C(O)C2C=CC3C(=O)N(c4ccccc4)C(=O)C3N2Nc2ccc(C(C)C)cc2)cc1Br (centres undefined) -1.49
C#CCN1[C@@H](Cc2ccccc2)C(=O)O[C@H](Cc2ccccc2)[C@@H]1/C=C/C1CC1 1.18
CN(C)CCCNC(=O)[C@@H]1c2ccccc2C(=O)N(Cc2ccccc2C(F)(F)F)[C@H]1c1ccc(CO)cc1 0.405
COc1ccc([Si](C)(C)[C@H]2[C@H](CCO)O[C@@]3(C(=O)N(Cc4ccc(NC(=O)[C@H](C)O)cc4)c4ccccc43)[C@@H]2C)cc1 -0.159
CCOC(=O)C[C@H]1[C@H](OC(=O)c2ccccc2-c2ccccc2)[C@@H](NC(=O)c2ccc3ccccc3c2)c2cc(OCCCO)ccc2N1C(=O)Cc1ccc(OC)cc1 0.619
COCCCN1C(=O)[C@@]2(c3ccc([N+](=O)[O-])cc3)CC(=O)N(CC34CC5CC(CC(C5)C3)C4)[C@@H]2c2ccc(CO)cc21 -0.453
C=C1C(=O)C=C2CN(C(=O)c3ccccc3)[C@@](Cc3ccc(OC)cc3)(C(=O)OC)[C@@H]12 0.249
C=CCNC(=O)[C@H]1[C@@H]2C(=O)O[C@@H](c3ccccc3)[C@@H](c3ccccc3)N2[C@@H](c2ccc(OCCO)cc2)[C@]12C(=O)Nc1ccccc12 -0.9
